Results on 4 compounds are retold here after PubChem BioAssay.

A word on the viability: it is a read-out of living cells in per cent, often relative to untreated cells.

Several values for one entry are separate records, joined by “and”; a condition that tells them apart may be missing. Equal entries are not always repeated. Records with an inconclusive call do not appear. Activity calls are given as the source filed them.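 Rule for the calls, unless noted: active = normalized viability below 100% at a tested concentration; inactive = the rest.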

Experiment [1] is described as follows: Wnt pathway potentiators raising nuclear beta-catenin – imaging, WNT3A-conditioned medium, mouse C2C12, NPC library, primary screen (AID 1117326; in the data active = nuclear beta-catenin stimulation mostly above about 4.2%, no sharp cut-off; inactive = mostly below about 10%). The following applies: stronger effect = higher value.
A short description of experiment [2]: stimulators of insulin release from INS-1E, primary screen, cell-based, 5 mM glucose, NPC library (AID 1117329;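 active = compound raises insulin release from rat beta cells at 5 mM glucose, no numeric limit stated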). The note with it: rat INS-1E insulin secretion, at 10 µM, stronger effect = higher value.
Experiment [3] can be described thus: growth inhibition of GSK3B-pretreated HCT116 cells – cell-based, CellTiter-Glo, 0.2 to 20 µM (AID 1117336;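 active = compounds lowering colon cancer cell viability after pretreatment blocking the GSK3B kinase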). The following applies: HCT116 viability after GSK3B inhibitor, at 20 µM, stronger effect = higher value. On the technique in general: Cellular ATP, detected with luciferase, serves as a proxy for viable cell number.
Experiment [4] is described as follows: inhibition of endothelial tube formation, primary screen, imaging, VEGF stimulated, CD31 staining, tube area, NPC library (AID 1117340;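 active = compound that reduces growth-factor-driven endothelial tube area in a mixed cell culture, no cutoff stated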). The note with it: VEGF-stimulated ADSC/ECFC co-culture, at 10 µM, stronger effect = higher value.
Experiment [5] is described as follows: GLP1 release stimulators, primary, NCI-H716, NPC library (AID 1117341;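 active = compound raises GLP1 secretion from the human gut endocrine cells, with no numeric limit stated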). The following applies: NCI-H716 cells, at 10 µM, stronger effect = higher value.
Experiment [6] can be described thus: HCT116 colon cancer cell growth inhibition, primary screen, CellTiter-Glo luminescence, NPC library (AID 1117342;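 active = compounds that lower survival of HCT116 colon cancer cells in the luminescence readout, no numeric limit stated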). The following applies: at 20 µM (top of the series).
Experiment [7] in a line: reduced SW480 viability measured with CellTiter-Glo, NPC library, primary (AID 1117343;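 active = compounds that lower viability of the colon cancer cells in the luminescence readout, with no numeric limit stated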). The following applies: CellTiter-Glo luminescence; at 20 µM (top of the series) unless noted.
Experiment [8] is described as follows: NPC library primary testing for decreased DLD-1 cell viability via CellTiter-Glo (AID 1117346;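 active = compounds that lower survival of DLD-1 colon cancer cells in the luminescence readout, no cutoff given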). The note with it: DLD-1 viability, CellTiter-Glo luminescence; at 20 µM (top of the series).
The nature of experiment [9]: viability loss in pontine glioma line – cell-based, JHH-DIPG-1, MIPE4.0, CellTiter-Glo, qHTS, dose response (AID 1347062; cut-off not given, nearly all actives have AC50 up to about 27 µM). The note with it: JHH-DIPG-1 viability, CellTiter-Glo ATP luminescence.
Experiment [10] is described as follows: viability loss in pontine glioma line – cell-based, SU-DIPG-IV, MIPE4.0, CellTiter-Glo, qHTS, dose response (AID 1347063; cut-off not given, nearly all actives have AC50 up to about 30 µM;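 note: compound exposure lasted 48 hours before the viability readout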). The following applies: CellTiter-Glo ATP luminescence.
Experiment [11] is described as follows: growth inhibition of DIPG cells – cell-based, MIPE4.0 library, CellTiter-Glo luminescence, qHTS (AID 1347066; cut-off not given, nearly all actives have AC50 up to about 30 µM;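 note: cells exposed to compound for 48 hours before readout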). The following applies: SU-DIPG-VI viability, CellTiter-Glo ATP luminescence.
The nature of experiment [12]: viability loss with induced miR-34 in A549 – imaging, A549 dox-inducible miR-34, nuclei and caspase counts, primary screen (AID 1347080;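 active = compounds whose cell count with miR-34 switched on is under 0.7 times the count with it off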). The following applies: A549 miR-34 inducible, Hoechst nuclei count, 48 h.
Experiment [13] is described as follows: MELAS cybrid and Rieske KO viability enhancers – cell-based, MELAS cybrids, Rieske KO mouse fibroblasts, CellTiter-Glo, primary screen (AID 1508586;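 active = mean z-score across replicates of 1.96 or higher in either the MELAS or the Rieske mutant cell line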;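 note: z relative to plate mean and SD of compound and empty wells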). The note with it: low glucose.
Experiment [14] in a line: blockers of cellular phospholipid synthesis – cell-based, LOPAC library, screen 4, primary screen (AID 1347384; call rule not given here). The following applies: animal cells, phospholipid biosynthesis inhibition screen; at 10 µM.
Experiment [15] in a line: galactose survival enhancers in mitochondrial complex I cybrids – cell-based, galactose medium, ATP luminescence, primary screen (AID 1645843;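 active = z-score of at least 1.8 in each of two replicates, scored against plate mean and spread of sample wells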;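 note: positive z means more ATP and so rescue of galactose-driven cybrid death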). The note with it: complex I mutant cybrid cells, 72 h, stronger effect = higher value.
Experiment [16] can be described thus: drug combination growth inhibition, ovarian cancer – cell-based, oncology-focused library, rucaparib conditional, profiling panel (AID 1508598). The following applies: patient-derived ovarian cancer cells, CellTiter-Glo viability, 144 h, stronger effect = lower value.
Setting [17] is: stronger effect = lower value, cell number ratio, induced over uninduced.
[18] abbreviates: measured here: relative caspase fold change +Dox/-Dox.
Setting [19] is: measured here: total cells with miR-34 induction, stronger effect = lower value.
Setting [20] is: measured here: total cells without miR-34 induction.
Where [21] appears, read: MELAS cybrid survival, CellTiter-Glo 48 h, stronger effect = higher value.
[22] abbreviates: Rieske KO mouse fibroblast survival, CellTiter-Glo 72 h.

With `C=CCc1cc(OC)c(O)c(C(=O)NCCO)c1`, the nuclear beta-catenin stimulation in [1] (at 10 µM) is 1.7% (inactive); in [1] (stimulation, at 2 µM) it was 2.4%. Also, the insulin secretion stimulation in [2] was -0.7% (inactive). Moreover, the viability decrease in [3] is -4.9% (inactive). For the same compound, the tube area decrease in experiment [4] is 4.3% (inactive). For the same compound, the GLP1 secretion stimulation in [5] was 0.4% (inactive). Besides, the inhibition of viability in [6] is -7.7% (inactive). For the same compound, the figures for the viability decrease (inhibition) in [7] and in [8] were 33.7% (inactive) and 1.9% (inactive), respectively. Further, the compound was called inactive in [9], in experiment [10] and in experiment [11]. The fold change was 0.947 (inactive) in [12] (setting [17]) and 0.662 in [12] (setting [18]). In addition, the cell count in experiment [12] (setting [19]) is 8720; in experiment [12] (setting [20]), 9220. Further, the z-score was -0.166 (inactive) in experiment [13] (setting [21]) and 0.363 in [13] (setting [22]).

Take `O=C(CS(=O)Cc1ccco1)NC/C=C\COc1cc(CN2CCCCC2)ccn1` (configuration not stated): the nuclear beta-catenin stimulation in experiment [1] (at 10 µM) was -0.3% (inactive); in experiment [1] (stimulation, at 2 µM) it was -0.8%. Further, the insulin secretion stimulation in [2] was 4% (inactive). In experiment [3], the viability decrease was -4.8% (inactive). Further, the tube area decrease in [4] is 8% (inactive). Further, the GLP1 secretion stimulation in experiment [5] is -0.5% (inactive). The inhibition of viability in experiment [6] was 2.2% (inactive). The figures for the viability decrease (inhibition) in [7] and in experiment [8] were -8.8% (inactive) and 6.7% (inactive), respectively. The call in experiment [9], in experiment [10] and in experiment [11] was inactive.

With `N[C@@H](COP(=O)(O)O)C(=O)O`, the nuclear beta-catenin stimulation in [1] (at 10 µM) is 0.6% (inactive); in experiment [1] (stimulation, at 2 µM), 14.5%. Besides, the insulin secretion stimulation in experiment [2] is 2% (inactive). The viability decrease in experiment [3] was -15.2% (inactive). In addition, the tube area decrease in experiment [4] is -20.7% (inactive). For the same compound, the GLP1 secretion stimulation in experiment [5] was -1% (inactive). Besides, the inhibition of viability in [6] is 0% (inactive). Moreover, the viability decrease (inhibition) is -26.4% (inactive) in [7] and -5.8% (inactive) in experiment [8]. The fold change in [12] (setting [17]) is 1.04 (inactive) and 0.898 (inactive); in experiment [12] (setting [18]) it was 1.02 and 0.718. For the same compound, the cell count was 10100 and 7700 in [12] (setting [19]); 9680 and 8570 in experiment [12] (setting [20]). Also, the compound was classed as inactive in [14]. The z-score in experiment [15] was 0.485 (inactive).

With `Nc1cccc2c1CN(C1CCC(=O)NC1=O)C2=O` (configuration not stated), the nuclear beta-catenin stimulation in experiment [1] (at 10 µM) was 2% (inactive); in experiment [1] (stimulation, at 2 µM) it was 0.3%. Further, the insulin secretion stimulation in [2] is 1.3% (inactive). The viability decrease in [3] was 0% (inactive). For the same compound, the tube area decrease in experiment [4] is -3.8% (inactive). Also, the GLP1 secretion stimulation in experiment [5] is 0% (inactive). In addition, the inhibition of viability in [6] is -8.6% (inactive). Besides, the viability decrease (inhibition) was -19.5% (inactive) in experiment [7] and 1.2% (inactive) in experiment [8]. The fold change in experiment [12] (setting [17]) is 1.01 (inactive); in experiment [12] (setting [18]), 0.954. In addition, the cell count was 8240 in [12] (setting [19]) and 8190 in [12] (setting [20]). Besides, the z-score is -0.434 (inactive) in [13] (setting [21]) and 0.686 in experiment [13] (setting [22]). Moreover, the viability in experiment [16] (at 0.000305 µM, OCI-C5x cells, with rucaparib 10 µM, 100% = cells with rucaparib alone) is 116% (inactive); in experiment [16] (at 0.000305 µM, OCI-C5x cells, without rucaparib), 116% (inactive); in experiment [16] (at 0.000305 µM, OCI-P5x cells, with rucaparib 20 µM, 100% = cells with rucaparib alone) it was 126% (inactive); in experiment [16] (at 0.000305 µM, OCI-P5x cells, without rucaparib), 106% (inactive); in experiment [16] (at 0.00122 µM, OCI-C5x cells, with rucaparib 10 µM, 100% = cells with rucaparib alone), 122% (inactive); in experiment [16] (at 0.00122 µM, OCI-C5x cells, without rucaparib), 116% (inactive). The viability is 130% (inactive) in [16] (at 0.00122 µM, OCI-P5x cells, with rucaparib 20 µM, 100% = cells with rucaparib alone); 105% (inactive) in experiment [16] (at 0.00122 µM, OCI-P5x cells, without rucaparib); 126% (inactive) in experiment [16] (at 0.00488 µM, OCI-C5x cells, with rucaparib 10 µM, 100% = cells with rucaparib alone); 115% (inactive) in [16] (at 0.00488 µM, OCI-C5x cells, without rucaparib); 123% (inactive) in experiment [16] (at 0.00488 µM, OCI-P5x cells, with rucaparib 20 µM, 100% = cells with rucaparib alone); 95.9% (active) in experiment [16] (at 0.00488 µM, OCI-P5x cells, without rucaparib). Besides, the viability is 113% (inactive) in experiment [16] (at 0.0195 µM, OCI-C5x cells, with rucaparib 10 µM, 100% = cells with rucaparib alone); 114% (inactive) in experiment [16] (at 0.0195 µM, OCI-C5x cells, without rucaparib); 125% (inactive) in [16] (at 0.0195 µM, OCI-P5x cells, with rucaparib 20 µM, 100% = cells with rucaparib alone); 107% (inactive) in [16] (at 0.0195 µM, OCI-P5x cells, without rucaparib); 120% (inactive) in [16] (at 0.0781 µM, OCI-C5x cells, with rucaparib 10 µM, 100% = cells with rucaparib alone); 132% (inactive) in experiment [16] (at 0.0781 µM, OCI-C5x cells, without rucaparib). For the same compound, the viability is 133% (inactive) in experiment [16] (at 0.0781 µM, OCI-P5x cells, with rucaparib 20 µM, 100% = cells with rucaparib alone); 109% (inactive) in [16] (at 0.0781 µM, OCI-P5x cells, without rucaparib); 118% (inactive) in [16] (at 0.313 µM, OCI-C5x cells, with rucaparib 10 µM, 100% = cells with rucaparib alone); 117% (inactive) in [16] (at 0.313 µM, OCI-C5x cells, without rucaparib); 129% (inactive) in experiment [16] (at 0.313 µM, OCI-P5x cells, with rucaparib 20 µM, 100% = cells with rucaparib alone); 109% (inactive) in [16] (at 0.313 µM, OCI-P5x cells, without rucaparib). Further, the viability in [16] (at 1.25 µM, OCI-C5x cells, with rucaparib 10 µM, 100% = cells with rucaparib alone) was 121% (inactive); in experiment [16] (at 1.25 µM, OCI-C5x cells, without rucaparib), 119% (inactive); in experiment [16] (at 1.25 µM, OCI-P5x cells, with rucaparib 20 µM, 100% = cells with rucaparib alone), 114% (inactive); in [16] (at 1.25 µM, OCI-P5x cells, without rucaparib) it was 103% (inactive); in [16] (at 5 µM, OCI-C5x cells, with rucaparib 10 µM, 100% = cells with rucaparib alone), 115% (inactive); in experiment [16] (at 5 µM, OCI-C5x cells, without rucaparib), 117% (inactive). For the same compound, the viability in [16] (at 5 µM, OCI-P5x cells, with rucaparib 20 µM, 100% = cells with rucaparib alone) is 132% (inactive); in experiment [16] (at 5 µM, OCI-P5x cells, without rucaparib), 110% (inactive).
